Data taken from PubChem BioAssay.
Results with a measured potency or affinity are listed apart. Inconclusive results are not listed. The source made the active and inactive calls.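 Rule for the calls: active = falling signal with fitted half-maximal potency no higher than twice the top valid tested dose; inconclusive = poor fit quality, or flat fit spanning -70% to -30%; inactive = potency over limit, rising signal, or flat fit inside 30%.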

Experiment: fungal growth arrest, C. neoformans – Alamar Blue, cherry-picks, dose response (AID 686998)
Conditions: Cryptococcus neoformans growth, 24 h; series mostly up to 35 µM; activity change, negative = inhibition: at the top concentration

| Compound | activity change, negative = inhibition |
| --- | --- |
| Cc1cc(C(=O)Nc2ccc3c(c2)C(=O)N(C)[C@H]2CC[C@@H](CC(=O)N[C@@H](C)c4ccccc4)O[C@H]2CO3)no1 | -24.3% (inactive) |
| C[C@@H]1CN([C@@H](C)CO)C(=O)Cc2cc(NC(=O)Nc3cccc4ccccc34)ccc2O[C@@H]1CN(C)Cc1ccc(C(=O)O)cc1 | -11.2% (inactive) |
| CO[C@@H]1CN(C)C(=O)c2cc(NC(=O)Nc3cccc(F)c3)ccc2OC[C@H](C)N(C)C[C@@H]1C | -26.4% (inactive) |
| COCCNC(=O)C[C@@H]1C[C@H]2c3cc(NC(=O)C4CCC4)ccc3O[C@H]2[C@@H](CO)O1 | -10.2% (inactive) |
| O=C(NC[C@H]1[C@@H](c2ccccc2)[C@@H](CO)N1C(=O)C1CCC1)NC1CCCC1 | 9.02% (inactive) |
| CCc1ccc(NC(=O)C2NC(=O)CC2c2ccccc2)cc1 (stereo unspecified) | -31.9% [at 56 µM] (inactive) |
| C[C@H]1CN([C@@H](C)CO)C(=O)Cc2cc(NC(=O)C3CC3)ccc2O[C@H]1CN(C)Cc1ccc(-c2ccccc2)cc1 | -9.93% (inactive) |
| CN1[C@@H]2c3ccc(-c4cccnc4)c(=O)n3C[C@@H]2[C@@H](CO)[C@@H]1C(=O)N1CCc2ccccc2C1 | -12.7% (inactive) |
| Cc1noc(C)c1NC(=O)N(C)C[C@H]1Oc2ccc(NS(=O)(=O)c3cn(C)cn3)cc2CC(=O)N([C@H](C)CO)C[C@H]1C | 29.3% (inactive) |
| COc1ccccc1-c1ccc2c(c1)O[C@@H](CN(C)C(=O)c1cccnc1)[C@H](C)CN([C@@H](C)CO)S2(=O)=O | -32.1% (inactive) |
| C[C@@H]1CN([C@@H](C)CO)C(=O)c2cc(NC(=O)Nc3ccc4c(c3)OCO4)ccc2O[C@H]1CN(C)Cc1ccc(Oc2ccccc2)cc1 | 8.54% [at 30 µM] (inactive) |
| COc1ccc(NC(=O)N(C)C[C@H]2OCCCC[C@H](C)Oc3ccc(NC(=O)C4CCCCC4)cc3C(=O)N([C@@H](C)CO)C[C@@H]2C)cc1 | -3.06% (inactive) |
| C[C@@H]1CN([C@H](C)CO)C(=O)c2cc(NS(=O)(=O)c3ccc(Cl)cc3)ccc2O[C@H]1CN(C)S(=O)(=O)c1ccc(F)cc1 | 20.1% (inactive) |
| COc1ccc(-n2ncc3c(SCC(=O)NNC(C)=O)ncnc32)cc1 | -36.1% (inactive) |
| Cc1noc(C)c1NC(=O)Nc1ccc2c(c1)C(=O)N([C@H](C)CO)C[C@@H](C)[C@H](CN(C)S(C)(=O)=O)OCCCC[C@@H](C)O2 | 34.2% (inactive) |
| CO[C@H]1CN(C)C(=O)c2cc(NC(=O)C3CCOCC3)ccc2OC[C@@H](C)NC[C@H]1C | 28.1% [at 30 µM] (inactive) |

| Compound | activity change, negative = inhibition |
| --- | --- |
| C[C@@H]1CCCCO[C@H](CN(C)C(=O)Nc2ccc(F)cc2)[C@H](C)CN([C@@H](C)CO)C(=O)c2cc(NS(=O)(=O)c3ccc(Cl)cc3)ccc2O1 | 41.9% (inactive) |
| CCS(=O)(=O)N1CCCCN2[C@H](CO)[C@@H](c3ccc(-c4ccc(C#N)cc4)cc3)[C@@H]2C1 | 1.7% (inactive) |
| O=C(CN(c1ccc(F)cc1)S(=O)(=O)c1ccccc1)NC1CCCCCC1 | -10.5% (inactive) |
| CCC(C)(C(=O)Nc1cccc(C)c1)N1CCC1=O (stereo unspecified) | -17.8% [at 60 µM] (inactive) |
| CCCCN1CCCCC1C(=O)Nc1c(C)cccc1C (stereo unspecified) | 5.41% (inactive) |
| CCS(=O)(=O)NCC[C@H]1CC[C@H](NS(=O)(=O)c2cccc(F)c2)[C@H](CO)O1 | 21.7% (inactive) |
| C[C@H](CO)N1C[C@H](C)[C@@H](CN(C)S(=O)(=O)c2ccc(Cl)cc2)Oc2c(NS(=O)(=O)c3ccc(F)cc3)cccc2C1=O | -36.6% (inactive) |
| COc1ccccc1-c1ccc([C@H]2[C@@H](C#N)N(C(=O)C3CC3)[C@@H]2CO)cc1 | -37.9% (inactive) |
| Cc1ccc(S(=O)(=O)N2C[C@@H](O)COC[C@@H]3O[C@H](CC(=O)NCc4ccc5c(c4)OCO5)CC[C@H]32)cc1 | 80.4% (inactive) |
| C[C@@H]1CCCCO[C@H](CN(C)C(=O)c2ccncc2)[C@H](C)CN([C@H](C)CO)C(=O)c2cc(NC(=O)CCC(F)(F)F)ccc2O1 | 10.8% (inactive) |
| C[C@H](CO)N1C[C@H](C)[C@@H](CN(C)S(C)(=O)=O)Oc2cc(C#Cc3ccccc3)ccc2S1(=O)=O | 26.7% (inactive) |
| C[C@H]1CN([C@@H](C)CO)C(=O)c2cc(NC(=O)Nc3cccc4ccccc34)ccc2O[C@@H]1CN(C)C(=O)Nc1ccc(C(F)(F)F)cc1 | 52.2% (inactive) |
| CO[C@H]1CN(C)C(=O)c2cc(NC(=O)c3ccc4c(c3)OCO4)ccc2OC[C@@H](C)N(CC2CC2)C[C@H]1C | -31.7% (inactive) |
| COc1ccc(NC(=O)N(C)C[C@@H]2OCCCC[C@H](C)Oc3ccc(NC(=O)Nc4ccc5c(c4)OCO5)cc3C(=O)N([C@H](C)CO)C[C@@H]2C)cc1 | 45.9% (inactive) |
| CNC(=O)C[C@H]1CC[C@H]2[C@H](COc3ccc(NC(=O)c4cc(C)on4)cc3C(=O)N2C)O1 | -23.3% (inactive) |
